Data: the supplement of paper PMC6411743
± gives the standard deviation of the averaged measurements. Of roughly 5,400 targets only a part is listed; those with the largest changes were picked by preference.

Compound: Nc1nc2c(ncn2[C@@H]2O[C@H](COP(=O)(O)OP(=O)(O)OP(=O)(O)O)[C@@H](O)[C@H]2O)c(=O)[nH]1 [guanosine triphosphate]
Test: NP40-soluble protein abundance relative to vehicle (solubility fold change) (ratio); higher = more soluble protein in presence of GTP
Procedure, shortened: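 Eight concentrations, 0.1 to 10 mM, were tested on Jurkat crude lysate for 10 min at room temperature and then 3 min at 37 °C, in three independent experiments. The lysate was solubilised with 0.8% NP40 and benzonase, ultracentrifuged, and the supernatant TMT-labelled for LC-MS/MS. Each value is the fold change against the detergent-processed vehicle in its own replicate, from vsn-normalised intensities.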

Chain of UniProt Q9H8M2 (Q9H8M2 whole entry): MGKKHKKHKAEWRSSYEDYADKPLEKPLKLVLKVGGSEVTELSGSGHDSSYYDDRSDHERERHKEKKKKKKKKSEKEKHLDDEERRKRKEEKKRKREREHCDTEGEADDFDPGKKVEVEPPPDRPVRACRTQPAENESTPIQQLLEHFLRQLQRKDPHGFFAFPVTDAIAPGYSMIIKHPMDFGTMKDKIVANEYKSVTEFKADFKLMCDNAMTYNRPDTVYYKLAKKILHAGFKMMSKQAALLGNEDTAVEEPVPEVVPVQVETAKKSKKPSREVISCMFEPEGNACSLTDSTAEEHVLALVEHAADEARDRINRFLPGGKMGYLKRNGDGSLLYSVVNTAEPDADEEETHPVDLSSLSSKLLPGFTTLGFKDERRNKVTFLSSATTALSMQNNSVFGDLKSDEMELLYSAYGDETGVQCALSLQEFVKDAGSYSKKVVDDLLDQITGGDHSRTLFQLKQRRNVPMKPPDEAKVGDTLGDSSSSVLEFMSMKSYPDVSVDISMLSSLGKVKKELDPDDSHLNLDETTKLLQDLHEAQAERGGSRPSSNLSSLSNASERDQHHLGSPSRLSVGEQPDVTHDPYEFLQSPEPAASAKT
Chain of UniProt Q9NR28 (Q9NR28 whole entry): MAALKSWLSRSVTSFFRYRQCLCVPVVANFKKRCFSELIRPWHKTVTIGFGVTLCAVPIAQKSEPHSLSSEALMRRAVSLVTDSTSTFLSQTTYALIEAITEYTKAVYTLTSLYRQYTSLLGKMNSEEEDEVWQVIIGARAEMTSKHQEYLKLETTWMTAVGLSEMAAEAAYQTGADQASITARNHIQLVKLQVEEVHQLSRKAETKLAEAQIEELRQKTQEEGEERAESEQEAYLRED
Chain of UniProt Q9NVP1 (Q9NVP1 whole entry): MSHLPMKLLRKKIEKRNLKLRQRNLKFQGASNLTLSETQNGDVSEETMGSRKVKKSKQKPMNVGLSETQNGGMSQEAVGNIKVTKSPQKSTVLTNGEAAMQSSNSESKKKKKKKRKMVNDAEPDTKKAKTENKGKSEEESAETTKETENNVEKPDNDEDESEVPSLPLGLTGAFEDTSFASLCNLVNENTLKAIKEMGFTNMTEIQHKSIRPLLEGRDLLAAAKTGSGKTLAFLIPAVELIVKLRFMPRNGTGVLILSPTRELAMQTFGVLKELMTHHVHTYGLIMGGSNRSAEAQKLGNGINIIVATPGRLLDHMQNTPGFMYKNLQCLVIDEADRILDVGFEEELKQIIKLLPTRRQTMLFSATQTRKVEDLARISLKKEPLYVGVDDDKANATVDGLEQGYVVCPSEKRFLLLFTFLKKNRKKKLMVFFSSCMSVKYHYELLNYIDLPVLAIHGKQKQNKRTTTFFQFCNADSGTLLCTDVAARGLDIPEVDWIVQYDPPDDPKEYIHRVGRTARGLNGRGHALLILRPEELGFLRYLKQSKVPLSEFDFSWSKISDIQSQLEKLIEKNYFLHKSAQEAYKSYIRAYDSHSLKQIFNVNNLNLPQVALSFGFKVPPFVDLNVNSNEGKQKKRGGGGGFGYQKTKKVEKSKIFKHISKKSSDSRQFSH
Chain of UniProt Q9NPF5 (Q9NPF5 whole entry): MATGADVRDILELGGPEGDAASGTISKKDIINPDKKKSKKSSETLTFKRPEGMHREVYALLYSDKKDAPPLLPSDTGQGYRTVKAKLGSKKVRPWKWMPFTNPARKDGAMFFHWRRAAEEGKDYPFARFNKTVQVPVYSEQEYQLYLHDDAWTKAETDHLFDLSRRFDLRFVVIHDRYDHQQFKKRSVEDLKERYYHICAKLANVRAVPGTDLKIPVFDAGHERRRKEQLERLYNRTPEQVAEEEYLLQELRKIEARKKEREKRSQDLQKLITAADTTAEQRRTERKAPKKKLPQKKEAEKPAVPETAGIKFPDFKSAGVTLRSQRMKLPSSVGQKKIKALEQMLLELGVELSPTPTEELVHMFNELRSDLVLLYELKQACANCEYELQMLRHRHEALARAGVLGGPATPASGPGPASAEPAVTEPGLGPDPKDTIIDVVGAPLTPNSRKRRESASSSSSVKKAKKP
Chain of UniProt Q9NX05 (Q9NX05 whole entry): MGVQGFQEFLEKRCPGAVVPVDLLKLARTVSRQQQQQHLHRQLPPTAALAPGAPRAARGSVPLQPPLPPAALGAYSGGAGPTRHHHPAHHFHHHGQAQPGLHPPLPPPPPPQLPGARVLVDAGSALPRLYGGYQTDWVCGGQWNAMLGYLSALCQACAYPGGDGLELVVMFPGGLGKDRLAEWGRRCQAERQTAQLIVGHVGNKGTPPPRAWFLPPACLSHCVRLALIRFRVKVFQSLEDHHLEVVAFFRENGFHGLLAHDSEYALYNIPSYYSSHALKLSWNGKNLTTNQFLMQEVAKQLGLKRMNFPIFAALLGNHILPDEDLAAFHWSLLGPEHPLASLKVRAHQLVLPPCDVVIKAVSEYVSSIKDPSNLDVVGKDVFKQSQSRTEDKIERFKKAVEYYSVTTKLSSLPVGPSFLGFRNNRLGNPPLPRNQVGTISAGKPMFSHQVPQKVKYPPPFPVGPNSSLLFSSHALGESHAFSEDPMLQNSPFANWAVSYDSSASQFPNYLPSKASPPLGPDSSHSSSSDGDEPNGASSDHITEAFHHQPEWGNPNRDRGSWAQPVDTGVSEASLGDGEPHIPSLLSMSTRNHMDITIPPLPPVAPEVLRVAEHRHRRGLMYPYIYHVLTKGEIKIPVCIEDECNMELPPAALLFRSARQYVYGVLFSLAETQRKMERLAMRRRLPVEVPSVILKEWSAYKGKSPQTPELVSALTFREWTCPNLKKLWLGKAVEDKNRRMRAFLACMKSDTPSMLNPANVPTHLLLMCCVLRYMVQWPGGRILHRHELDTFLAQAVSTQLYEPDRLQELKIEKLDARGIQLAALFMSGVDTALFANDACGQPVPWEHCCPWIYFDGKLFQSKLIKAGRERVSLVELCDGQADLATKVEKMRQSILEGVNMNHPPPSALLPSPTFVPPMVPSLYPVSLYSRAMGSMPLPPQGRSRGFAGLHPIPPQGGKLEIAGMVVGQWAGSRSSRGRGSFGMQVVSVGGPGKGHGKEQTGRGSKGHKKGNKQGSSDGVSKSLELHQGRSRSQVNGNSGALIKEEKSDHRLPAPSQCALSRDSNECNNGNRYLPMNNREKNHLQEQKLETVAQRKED
Chain of UniProt Q9BW71 (Q9BW71 whole entry): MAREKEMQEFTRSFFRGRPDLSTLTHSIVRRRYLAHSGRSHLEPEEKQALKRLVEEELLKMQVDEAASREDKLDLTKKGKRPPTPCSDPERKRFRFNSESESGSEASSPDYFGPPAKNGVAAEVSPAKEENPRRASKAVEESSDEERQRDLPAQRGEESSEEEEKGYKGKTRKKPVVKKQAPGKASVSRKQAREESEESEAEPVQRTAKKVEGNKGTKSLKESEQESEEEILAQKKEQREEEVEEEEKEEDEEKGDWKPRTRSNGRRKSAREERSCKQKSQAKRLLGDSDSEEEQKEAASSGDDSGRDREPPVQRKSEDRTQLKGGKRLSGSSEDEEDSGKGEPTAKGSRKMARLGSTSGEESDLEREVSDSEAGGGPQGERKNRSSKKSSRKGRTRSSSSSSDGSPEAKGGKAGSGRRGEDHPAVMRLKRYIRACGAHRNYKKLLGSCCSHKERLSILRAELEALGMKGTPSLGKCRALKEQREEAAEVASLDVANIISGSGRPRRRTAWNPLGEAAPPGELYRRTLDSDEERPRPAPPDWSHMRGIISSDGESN
Chain of UniProt Q9NW08 (Q9NW08 whole entry): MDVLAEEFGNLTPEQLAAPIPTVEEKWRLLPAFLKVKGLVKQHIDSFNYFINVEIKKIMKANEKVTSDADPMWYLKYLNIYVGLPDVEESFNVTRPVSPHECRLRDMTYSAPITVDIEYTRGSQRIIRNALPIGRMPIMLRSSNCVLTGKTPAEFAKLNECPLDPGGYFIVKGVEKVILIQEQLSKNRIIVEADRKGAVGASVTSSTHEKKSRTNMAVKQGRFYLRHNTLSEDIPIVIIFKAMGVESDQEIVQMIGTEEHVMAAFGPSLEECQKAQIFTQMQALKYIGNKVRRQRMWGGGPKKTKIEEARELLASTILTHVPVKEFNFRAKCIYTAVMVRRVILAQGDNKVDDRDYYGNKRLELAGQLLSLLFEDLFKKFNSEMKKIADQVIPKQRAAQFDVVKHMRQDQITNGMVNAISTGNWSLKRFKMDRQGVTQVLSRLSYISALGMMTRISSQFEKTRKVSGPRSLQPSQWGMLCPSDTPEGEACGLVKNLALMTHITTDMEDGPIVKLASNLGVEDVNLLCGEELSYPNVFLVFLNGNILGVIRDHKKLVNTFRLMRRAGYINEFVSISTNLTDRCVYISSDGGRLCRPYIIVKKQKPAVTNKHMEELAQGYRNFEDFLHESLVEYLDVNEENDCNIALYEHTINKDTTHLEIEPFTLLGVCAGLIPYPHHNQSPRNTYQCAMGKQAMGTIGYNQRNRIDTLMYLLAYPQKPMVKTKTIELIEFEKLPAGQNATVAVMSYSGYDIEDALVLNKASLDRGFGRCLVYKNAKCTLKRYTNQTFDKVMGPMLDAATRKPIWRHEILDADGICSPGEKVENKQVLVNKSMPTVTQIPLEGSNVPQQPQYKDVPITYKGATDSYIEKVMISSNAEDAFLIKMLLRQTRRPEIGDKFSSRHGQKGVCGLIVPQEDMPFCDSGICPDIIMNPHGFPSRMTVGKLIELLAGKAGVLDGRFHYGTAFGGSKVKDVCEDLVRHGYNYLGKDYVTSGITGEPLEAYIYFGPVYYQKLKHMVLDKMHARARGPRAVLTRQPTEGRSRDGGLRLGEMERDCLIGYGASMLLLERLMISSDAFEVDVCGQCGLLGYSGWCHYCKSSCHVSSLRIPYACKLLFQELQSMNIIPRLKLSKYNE
Chain of UniProt Q9NY12 (Q9NY12 whole entry): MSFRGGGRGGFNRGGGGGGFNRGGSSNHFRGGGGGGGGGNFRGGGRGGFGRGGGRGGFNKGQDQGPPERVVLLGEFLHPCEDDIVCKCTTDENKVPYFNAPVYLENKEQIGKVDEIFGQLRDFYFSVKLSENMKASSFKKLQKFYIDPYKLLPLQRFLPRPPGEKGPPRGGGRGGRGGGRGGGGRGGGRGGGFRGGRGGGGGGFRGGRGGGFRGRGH

Target	NP40-soluble protein abundance (concentration: 0.1mM)	NP40-soluble protein abundance (concentration: 0.5mM)	NP40-soluble protein abundance (concentration: 1mM)	NP40-soluble protein abundance (concentration: 2mM)	NP40-soluble protein abundance (concentration: 4mM)	NP40-soluble protein abundance (concentration: 6mM)	NP40-soluble protein abundance (concentration: 8mM)	NP40-soluble protein abundance (concentration: 10mM)
DDX21 (UniProt Q9NR30)	1.11 ± 0.027	1.1 ± 0.048	1.18 ± 0.026	1.32 ± 0.019	1.56 ± 0.018	1.82 ± 0.028	2.13 ± 0.038	2.698 ± 0.024
UniProt Q96JM7|Q96JM7-2	1.13 ± 0.15	1.14 ± 0.016	1.08 ± 0.16	1.13 ± 0.078	1.1 ± 0.2	1.23 ± 0.031	1.11 ± 0.056	1.15 ± 0.073
HIRIP3 (UniProt Q9BW71)	0.932 ± 0.071	0.925 ± 0.089	1.01 ± 0.1	0.983 ± 0.15	1.04 ± 0.14	1.07 ± 0.14	1.13 ± 0.06	1.14 ± 0.094
UniProt Q9NY12|Q9NY12-2	1.04 ± 0.097	1.06 ± 0.12	1.17 ± 0.2	1.34 ± 0.15	1.51 ± 0.24	1.72 ± 0.19	1.9 ± 0.27	2.35 ± 0.49
UniProt Q9P287|Q9P287-2	1.03 ± 0.026	0.973 ± 0.032	0.971 ± 0.066	0.953 ± 0.059	0.99 ± 0.083	0.913 ± 0.069	0.943 ± 0.058	0.946 ± 0.075
UTP18 (UniProt Q9Y5J1)	1.06 ± 0.091	1.16 ± 0.12	1.13 ± 0.091	1.24 ± 0.091	1.37 ± 0.11	1.3 ± 0.044	1.37 ± 0.17	1.57 ± 0.17
PUS7 (UniProt Q96PZ0)	0.992 ± 0.013	0.992 ± 0.016	0.944 ± 0.046	0.944 ± 0.029	0.907 ± 0.053	0.917 ± 0.022	0.889 ± 0.038	0.892 ± 0.059
ZHX3 (UniProt Q9H4I2)	0.975 ± 0.062	0.94 ± 0.043	0.994 ± 0.1	1.01 ± 0.099	0.967 ± 0.039	1.01 ± 0.079	1.05 ± 0.07	1.05 ± 0.11
UniProt Q9UJX6|Q9UJX6-2	1.3 ± 0.28	1.33 ± 0.37	1.18 ± 0.28	1.26 ± 0.47	1.3 ± 0.37	1.25 ± 0.46	1.12 ± 0.31	1.22 ± 0.48
UniProt Q9NVX0|Q9NVX0-2|Q9NVX0-3	0.873 ± 0.21	0.823 ± 0.036	1.02 ± 0.079	1.05 ± 0.083	1.01 ± 0.12	0.996 ± 0.14	0.963 ± 0.022	1.02 ± 0.17
DDX18 (UniProt Q9NVP1)	1.084 ± 0.0038	1.11 ± 0.024	1.08 ± 0.021	1.2 ± 0.071	1.42 ± 0.057	1.55 ± 0.061	1.69 ± 0.043	1.94 ± 0.066
UniProt Q9NW08|Q9NW08-2	1.08 ± 0.03	1.13 ± 0.075	1.09 ± 0.12	1.15 ± 0.18	1.19 ± 0.16	1.16 ± 0.19	1.13 ± 0.18	1.09 ± 0.17
UniProt Q96RW7|Q96RW7-2	1.17 ± 0.29	1.11 ± 0.23	0.938 ± 0.16	1.06 ± 0.37	0.985 ± 0.2	0.889 ± 0.19	0.892 ± 0.13	0.924 ± 0.16
DMAP1 (UniProt Q9NPF5)	1.04 ± 0.056	1.06 ± 0.059	1.11 ± 0.079	1.17 ± 0.099	1.22 ± 0.12	1.24 ± 0.15	1.29 ± 0.2	1.26 ± 0.18
UniProt Q9H8M2|Q9H8M2-3|Q9H8M2-6	0.966 ± 0.054	1.05 ± 0.13	1.03 ± 0.085	0.995 ± 0.033	1.04 ± 0.11	1.13 ± 0.12	1.11 ± 0.029	1.09 ± 0.04
UniProt Q9Y2X0-2|Q9Y2X0-3|Q9Y2X0	1.09 ± 0.2	1.07 ± 0.21	1.04 ± 0.17	1.16 ± 0.28	1.08 ± 0.21	1.11 ± 0.16	1.12 ± 0.18	1.04 ± 0.19
UniProt Q9NQS7|Q9NQS7-2	1.16 ± 0.11	1.2 ± 0.24	1.31 ± 0.089	1.28 ± 0.14	1.49 ± 0.21	1.6 ± 0.17	1.72 ± 0.11	1.97 ± 0.29
TESC (UniProt Q96BS2)	1.01 ± 0.035	0.983 ± 0.071	0.985 ± 0.095	0.968 ± 0.16	0.907 ± 0.074	0.932 ± 0.092	0.926 ± 0.073	0.915 ± 0.09
UniProt Q9BW83|Q9BW83-2	0.972 ± 0.019	1.05 ± 0.059	0.971 ± 0.02	0.958 ± 0.013	0.911 ± 0.036	0.95 ± 0.018	0.916 ± 0.016	0.944 ± 0.0068
UniProt Q9HA47|Q9HA47-3|Q9HA47-4	1.01 ± 0.02	0.946 ± 0.037	1.05 ± 0.1	0.966 ± 0.056	0.98 ± 0.1	0.987 ± 0.034	0.983 ± 0.12	0.958 ± 0.024
UniProt Q9H330|Q9H330-2	0.908 ± 0.04	0.876 ± 0.06	0.796 ± 0.083	0.809 ± 0.017	0.799 ± 0.035	0.834 ± 0.028	0.81 ± 0.074	0.833 ± 0.037
UniProt Q99707|Q99707-2	0.997 ± 0.019	1.01 ± 0.062	0.987 ± 0.015	1.01 ± 0.033	0.973 ± 0.022	0.965 ± 0.0072	0.928 ± 0.023	0.927 ± 0.029
UniProt Q96T23|Q96T23-2	1.02 ± 0.028	1.09 ± 0.081	1.25 ± 0.014	1.45 ± 0.1	1.72 ± 0.22	2.07 ± 0.29	2.49 ± 0.49	2.71 ± 0.62
FAM120C (UniProt Q9NX05)	1 ± 0.021	1.04 ± 0.017	1.04 ± 0.036	1.09 ± 0.065	1.12 ± 0.068	1.18 ± 0.077	1.25 ± 0.08	1.25 ± 0.061
AFG3L2 (UniProt Q9Y4W6)	0.998 ± 0.016	0.996 ± 0.016	0.946 ± 0.024	0.969 ± 0.022	0.977 ± 0.022	0.987 ± 0.04	0.988 ± 0.02	0.938 ± 0.014
DDX49 (UniProt Q9Y6V7)	1.02 ± 0.056	1.01 ± 0.047	1.03 ± 0.026	1.05 ± 0.072	1.12 ± 0.037	1.19 ± 0.022	1.26 ± 0.076	1.21 ± 0.077
NAT10 (UniProt Q9H0A0)	1.07 ± 0.065	1.04 ± 0.061	1.02 ± 0.063	1.07 ± 0.065	1.2 ± 0.079	1.31 ± 0.085	1.37 ± 0.077	1.59 ± 0.11
UniProt Q9NR28|Q9NR28-2	0.964 ± 0.011	0.957 ± 0.055	0.972 ± 0.041	0.963 ± 0.075	0.976 ± 0.059	0.96 ± 0.068	0.94 ± 0.033	1.01 ± 0.035
